This excerpt belongs to a sample that is enriched for hits.
CHX counter = affects cycloheximide protein synthesis inhibition readout, counter-screen | 300,000 tested, 12% active | max response, % | cell reporter, cycloheximide protein synthesis inhibition counterscreen | AID 2314; in the data active = max response mostly above about 13%, no sharp cut-off; inactive = mostly below about 14%; also: read at 38.3 µM for the half of the compounds with a filed dose
LmPK inh = blocks Leishmania mexicana pyruvate kinase activity; Q27686; purified LmPK, Kinase-Glo ATP luminescence, 1 h; Potency, µM (doses to about 57.5 µM), actives largely listed as inhibitors; 290,000 tested, 0.37% active
Target sequence (Q27686 whole entry, looked up): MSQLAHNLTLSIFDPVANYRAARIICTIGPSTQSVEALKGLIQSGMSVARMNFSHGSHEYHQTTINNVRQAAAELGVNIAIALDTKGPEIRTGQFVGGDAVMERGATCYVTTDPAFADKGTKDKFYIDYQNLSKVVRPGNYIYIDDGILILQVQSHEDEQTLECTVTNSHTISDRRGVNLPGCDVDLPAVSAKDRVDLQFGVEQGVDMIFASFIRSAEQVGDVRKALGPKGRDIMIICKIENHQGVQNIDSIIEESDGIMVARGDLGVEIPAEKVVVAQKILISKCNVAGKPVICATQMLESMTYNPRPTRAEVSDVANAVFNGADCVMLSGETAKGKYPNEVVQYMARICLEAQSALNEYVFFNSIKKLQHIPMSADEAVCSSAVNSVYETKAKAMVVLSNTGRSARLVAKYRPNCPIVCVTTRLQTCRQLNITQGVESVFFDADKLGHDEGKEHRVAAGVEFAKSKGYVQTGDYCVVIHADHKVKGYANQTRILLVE
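Purified LmPK (0.1 nM) converted ADP (0.1 mM) to ATP with PEP (0.5 mM) in imidazole buffer pH 7.2 with KCl and MgCl2, 1 h at room temperature. ATP was read by Kinase-Glo luminescence; data normalized to uninhibited and no-enzyme controls.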
Shiga toxin inh = Shiga toxin inhibition; Vero cells, Shiga toxin protein synthesis inhibition reporter; inhibition, % at 38.7 µM; 290,000 tested, 9.2% active; AID 2315; in the data active = inhibition mostly above about 28%, no sharp cut-off; inactive = mostly below about 43%
TbPYK inhibitor = T. brucei pyruvate kinase inhibition | Q57TT1 | TbPYK enzyme, Kinase-Glo Plus ATP luminescence, 45 min | Potency, µM (top dose mostly 76.8 µM), most hits filed as inhibitors | 410,000 tested, 0.12% active | AID 624173; also: nearly all actives have a fitted effect of over 50% in size
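Activity of T. brucei pyruvate kinase was followed by Kinase-Glo Plus luminescence after the enzyme reacted 45 min at room temperature with 130 uM ADP (final) and substrate. Test compounds were added before ADP at multiple concentrations.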
SARS PLP yeast = inhibitors of SARS-CoV papain-like protease in yeast | S. cerevisiae expressing SARS-CoV PLpro, growth rescue | Potency, µM (top dose mostly 32.9 µM), most hits filed as activators | 330,000 tested, 0.19% active; calls by dose curve; also: nearly all actives have a fitted effect of over 55% in size
NS1 function inh = influenza NS1 inhibition; Potency, µM (doses to about 46.1 µM); 270,000 tested, 0.4% active; AID 2326; calls by dose curve; also: actives are rising curves; nearly all actives have a fitted effect of over 50% in size
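Read-out: OD600 growth recovery of NS1-expressing budding yeast. Cells grown overnight at 30C in -URA glucose medium, washed, resuspended and diluted 1:100 in 2% galactose assay medium, pH 6.0. Same strain lacking NS1 served as positive control.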
Numbers stand for hits; . = inactive; ? = inconclusive; / = not tested or not shown; + = active, no number; [ ] = remark or other dose. Unless noted, calls follow the shape of the dose curve; as a rule, active = well fitted curve in the direction sought with a large enough effect; inconclusive = small, poorly fitted or top-dose-only effect, or another doubt; inactive = no such curve, though single readings can be large; an effect the other way counts as inactive or inconclusive.

SMILES	CHX counter	LmPK inh	Shiga toxin inh	TbPYK inhibitor	SARS PLP yeast	NS1 function inh
COC(=O)c1cc(CNC(=O)c2sccc2-c2ccccc2)ccc1OC	.	.	.	.	.	.
O=C(CN1C(=O)c2ccccc2C1=O)Nc1ccc(-c2nc3ccccc3o2)cc1	.	.	.	.	.	.
COc1ccc(C2=C(C(C)=O)Sc3nnc(-c4ccccc4)n3N2C(C)=O)cc1	/	/	/	.	/	/
Cc1ccc(-c2nnn(CC(=O)N(CC(=O)NC3CCCC3)c3cccc(F)c3)n2)o1	.	.	.	.	.	.
C=CCn1c(SCC(=O)NC2(C)CCS(=O)(=O)C2)nc2ccccc21 (centres undefined)	/	/	/	.	.	/
COc1ccc(C(=O)c2sc3nc(-c4ccccc4)ccc3c2N)cc1	.	.	.	.	.	.
COc1ccc(C(=O)CSc2nnc(-c3cc(C)cc(C)c3)o2)cc1	.	.	.	.	.	.
O=C(N/N=C/c1ccc(Br)s1)c1c[nH]c2ccccc12	46	.	68	.	.	.
O=C(CCSCc1ccccc1F)NCCc1ccccc1	17	.	.	.	.	/
Clc1ccc(/C=N/Nc2nc(Cl)nc3ccccc23)cc1	.	.	.	.	.	.
CCN1CCN(c2cc(C)c3cc(NC(=S)N4CCCC4)ccc3n2)CC1	.	.	.	.	.	.
Cc1ccc(S(=O)(=O)NCC(=O)N(CC(=O)NCC2CCCO2)Cc2ccco2)cc1 (centres undefined)	10.3	.	.	.	.	.
CC(C)(C)c1ccc(C(=O)NCCC(=O)NCc2cccs2)cc1	.	.	.	.	.	.
CCOC(=O)N1CCN(C(=O)c2ccc(C#CC3(O)CCCCC3)cc2)CC1	31	.	41	.	.	.
CC(C)CCNC(=O)CSc1nc2ccsc2c(=O)n1NC(=O)c1ccccc1	26	.	.	.	.	.
Cc1cc(NCCCn2ccnc2)n2nc(C)c(-c3ccccc3)c2n1	43.6	.	.	.	.	.
Cc1nc(NC(=O)/C=C/c2ccco2)sc1C	57.3	.	143.8	.	.	.
O=c1cc(N2CCCCC2)c2ccccc2o1	.	.	.	.	.	.
COC(=O)c1ccc(/C=N/Nc2nc(-c3ccc(Cl)cc3Cl)cs2)cc1	.	.	.	/	.	.
Cc1cc(-c2ccc(Br)cc2)n[nH]1	31.2	.	81.7	.	.	.
CCCCN1C(=O)C(CC(=O)NCCc2ccccn2)CC(C(=O)N2CCOCC2)=C1C (centres undefined)	/	/	/	.	/	/
O=C(CC(=O)Nc1ccccc1F)Nc1ccc2nc3n(c(=O)c2c1)CCCCC3	/	/	/	.	/	/
CC1CCN(CCOCCSc2ccc(Cl)cc2)CC1	.	.	.	.	.	.
Cc1ccc(OCC(=O)NNC(=O)c2ccoc2C)c(Br)c1	.	.	.	.	.	.
COc1ccc(C(=O)Nc2cccc(N(C)S(C)(=O)=O)c2)cc1OC	26	.	60	.	.	.[9.22 µM]
SMILES	CHX counter	LmPK inh	Shiga toxin inh	TbPYK inhibitor	SARS PLP yeast	NS1 function inh
CCc1nn(CCCC(=O)N2CCN(c3cccc(OC)c3)CC2)c(=O)c2cc3occc3n12	/	/	/	.	/	/
CCN(C(=O)CSc1nc2ccccc2n1Cc1ccc(C(=O)OC)cc1)c1ccccc1	/	/	/	.	/	/
Cn1cnnc1SCC(=O)Nc1ccc2nc(SCc3ccccc3)sc2c1	90	.	101	.	.	.
COc1cccc(NC(=S)N2CCn3cccc3C2c2cccnc2)c1 (centres undefined)	.	.	33	.	.	.
CC(=O)Nc1cccc(/C(C)=N/NC(=O)c2ccc3c(c2)OCO3)c1	25.7	.	.	.	.	.
O=C(Nc1nnc(SCC(=O)N2CCCc3ccccc32)s1)c1cccc2ccccc12	.	.	.	.	.	.
COc1ccc(CNC(=O)c2ccc3nc(C(C)C)oc3c2)cc1OC	/	/	/	.	/	/
Cc1ccc(N2C(=O)c3ccccc3C2C(=O)c2cc(C)ccc2O)cc1 (centres undefined)	40	.	+	.	.	.
COCCn1c(SCC(=O)c2ccc3c(c2)OCCO3)nnc1-c1ccoc1C	110.6	.	104.5	.	.	.
Cc1ccc(-n2nc3cc(C)c(NC(=O)c4ccc(-c5ccccc5)o4)cc3n2)cc1	/	/	/	.	/	/
O=C1CCC/C1=C/Nc1ccc2c(c1)OCO2	42.2	.	94.8	/	.	.
CC1CCc2c(sc(NC(=O)CSc3nnc(-c4ccccc4)o3)c2C#N)C1 (centres undefined)	23	.	+	.	.	.
Cc1ccc(S(=O)(=O)CC(=O)c2ccc(C(C)(C)C)cc2)cc1	.	.	.	.	.	.
Nc1[nH]c(C(=O)c2ccccc2)c(-c2cccnc2)c1C(=O)NC1CCCCC1	/	/	/	.	/	/
CC(=O)Nc1ccc2c(c1)nc(C)n2-c1ccccc1	13	.	.	.	.	.
C[C@H](NC(=O)[C@@H](N)Cc1ccc(O)cc1)C(=O)NCC(=O)N[C@H]1CSSC[C@@H](C(=O)O)NC(=O)[C@H](CO)NC(=O)[C@H]([C@@H](C)O)NC(=O)[C@H](Cc2ccccc2)NC(=O)[C@H]([C@@H](C)O)NC(=O)[C@H](CCCCN)NC(=O)[C@H](Cc2c[nH]c3ccccc23)NC(=O)[C@H](Cc2ccccc2)NC(=O)[C@H](Cc2ccccc2)NC(=O)[C@H](CC(N)=O)NC(=O)[C@H](CCCCN)NC1=O	.	/	.	/	/	/
COC(=O)c1c(C(=O)OC)c(-c2cccc(F)c2)n2c1CS(=O)(=O)C2	.	.	.	.	.	.
Cc1nc2ccc(C(=O)Nc3cccc([N+](=O)[O-])c3)cc2s1	30	.	101	.	.	.
Cc1ccc(C)c(CSc2nnc(-c3ccccn3)n2N)c1	.	.	.	.	.	.
N#CC1=C(N)N(c2cccc(Cl)c2)C2=C(C(=O)CCC2)C1c1cc(CN2CCOCC2)cs1 (centres undefined)	/	/	/	.	/	/
O=C1N/C(=C/c2ccsc2)C(=O)N1c1ccccc1	26.0	.	47.2	.	.	.
COc1ccc(-n2nc(C(=O)NCC(=O)NCCCN3CC(C)CC(C)C3)c3ccccc3c2=O)cc1 (centres undefined)	.	.	.	.	.	.
Cc1ccsc1/C=N/NC(=O)Cc1cccn1C	21.3	.	.	.	.	.
C/C(=N\NC(=O)C(=O)Nc1cccc(C(F)(F)F)c1)c1ccc(Cl)s1	.	.	.	.	.	.
Cc1cc(C)c2oc(C(=O)Nc3nnc(C(C)C)s3)cc(=O)c2c1	.	.	.	.	.	.
SMILES	CHX counter	LmPK inh	Shiga toxin inh	TbPYK inhibitor	SARS PLP yeast	NS1 function inh
COc1ccc(/C=C/C(=O)c2ccc[nH]2)cc1OC	30	.	.	.	.	.
COc1cc(NC(=O)CC(C)n2nc(C)cc2C)cc(OC)c1 (centres undefined)	/	/	/	.	/	/
COc1cccc2cc(C(=O)Nc3cccc(C)n3)c(=O)oc12	77	.	66	.	.	.
CCN(CC)S(=O)(=O)c1cccc(-c2n[nH]c(=S)n2CC(C)C)c1	.	?	.	8.91µM	.	/
Cc1cccc(CSC2=NN3CCCC(=O)N=C3S2)c1	43.0	.	56.4	.	.	.
Cc1ccccc1CNC(=O)c1cnc2sc(N3CCOCC3)nn2c1=O	/	/	/	.	/	/
CCN1CCN(C(=O)CCc2nnc(CCc3c[nH]c4ccccc34)o2)[C@@H](C)C1=O	.	.	.	.	.	.
Fc1ccc(NC(=S)Nc2ccc(Cl)cc2Cl)cc1	22	.	.	.	.	.
O=C(/C=C/Nc1ccc(S(=O)(=O)Nc2ncccn2)cc1)c1ccc(Cl)c(Cl)c1	.	.	.	.	?	.
COc1ccc(C(=O)Nc2ccnn2C2CCN(C(=O)CCC(F)(F)F)CC2)cc1	24	.	42	.	.	.
CC(=O)c1c(CC(=O)O)[nH]n(-c2nc3ccccc3s2)c1=O	.	?	.	.	.	.
CC1=NN(c2ccc(Cl)c(C(=O)O)c2)C(=O)C1	.	.	.	.	.	.
COC(=O)c1ccc2nc(-c3ccc(F)cc3)c(Cc3ccsc3)n2c1	/	/	/	.	/	/
Cc1ccccc1Cn1ccc(NC(=O)c2nc3ncccn3n2)n1	9.3	.	.	.	.	.

High-throughput results from PubChem BioAssay.
